Data published in PubChem BioAssay AID651819 (National Center for Advancing Translational Sciences (NCATS), 2012).
Out of some 360,000 compounds screened, about 1,100 (0.31%) were called active. The list comes from a sample in which actives are over-represented; it also holds similar structures and randomly drawn compounds. A number with no mark means an inactive call. Rule as the data show it: active = activity change below about -30%; inactive = the rest.

Each compound was assayed on cytosolic chaperonin (CCT/TRiC complex) (assay: High-Throughput Screening for Modulators of Cytosolic Chaperonin Activity). Settings: purified chaperonin ATPase assay, HTRF ADP detection, 30 min; active compounds read low.
Procedure, shortened: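 Nucleotide hydrolysis assay: TRiC at 20–40 nM final (set by batch activity) with 10 uM ATP, 30 min at 37 °C, in presence of 76 uM compound. Detection by competitive ADP HTRF, 30 min ambient.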
% is scaled to controls: 0 for no effect and ±100 for the full control effect.

| SMILES | activity change |
| --- | --- |
| CC(C)CNC(=O)COC(=O)c1ccccc1OCC(=O)Nc1ccc(Br)cc1 | 0.0186% |
| O=C1CS(=O)CN1c1ccc(Oc2ccccc2)cc1 (stereo unspecified) | -3.89% |
| C[C@H]1Cn2cnc(C(=O)N[C@H](C)c3ccccc3)c2C(=O)N1 | -0.974% |
| CN(C)C(=O)CCc1ccc2c3c([nH]c2c1)[C@]1(CCC2CCCC2)[C@@H](C(=O)N2CCOCC2)C[C@H](CC(=O)NCc2ccco2)C(=O)N1CC3 | 0.536% |
| Cc1ccc(CNC(=O)CCN2C(=O)[C@@H]3Cc4ccccc4CN3C2=O)cc1 | -0.496% |
| O=C(CCn1nnc2ccccc21)OCC(=O)c1ccc([N+](=O)[O-])cc1 | 1.01% |
| Cc1c(CN2CCC(CO)(CCOc3ccccc3)CC2)[nH]c2ccc(Cl)cc12 | -56% (active) |
| COc1ccc(C2=NOC3(CC(=O)N(c4ccc(Cl)cc4)C3=O)C2)c(OC)c1 (stereo unspecified) | 1.68% |
| NC(=O)c1nsc(C(=O)N(CCCN2CCOCC2)C(C(=O)NC2CCCCC2)c2ccc(Cl)cc2)c1N (stereo unspecified) | -0.121% |
| C/C(Cc1ccccc1)=N\NC(=O)CNC(=O)c1ccccc1Cl | 0.921% |
| O=C(NC(=O)c1cc(OCC(F)(F)F)ccc1OCC(F)(F)F)Nc1ccccc1 | -0.0973% |
| CSCCC(=O)N1CCCC(CNC(=O)c2ccccc2Cl)C1 (stereo unspecified) | -0.386% |
| Cc1ccc(-n2ncc3c2CC(C)(C)CC3NC(=O)Cc2c(C)noc2C)cc1 (stereo unspecified) | 1.55% |
| COC(=O)c1ccc(S(=O)(=O)c2ccc(C(=O)OC)s2)s1 | 1.17% |
| O=C(NCCc1ccc(Cl)cc1)C1CC(=O)N(C2CCCCC2)C1 (stereo unspecified) | -0.359% |
| CC(=O)c1c(C)c[nH]c1C | 0.144% |
| O=C1/C(=C\c2cccnc2)CN(Cc2ccccc2)C/C1=C\c1cccnc1 | -1.65% |
| COC(=O)c1ccccc1NC(=O)CSc1ccccn1 | -2.39% |
| COc1cc(NC(=O)c2ccc(-c3csc(C)n3)cc2)c(OC)cc1Cl | -4.58% |
| CC(=O)Nc1ccc(NC(=O)C(NS(=O)(=O)c2ccc3c(c2)OCCO3)C(C)C)cc1 (stereo unspecified) | -1.81% |
| CC(C)NC(=O)CCCn1c(=S)[nH]c2cc3c(cc2c1=O)OCO3 | -1.56% |
| Cc1cccc2c1cnn2C(=O)CCC(=O)NC1CCCCC1 | 0.998% |

| SMILES | activity change |
| --- | --- |
| COc1ccc(C2N=C(N)N=C(N)N2c2ccccc2)cc1OC (stereo unspecified) | -35.3% (active) |
| C=CCNc1nc(N)c([N+](=O)[O-])c(NC2CCCCC2)n1 | -43.9% (active) |
| Cc1n[nH]c(=O)n1-c1ccc(C(C)C)cc1 | 0.471% |
| COc1ccc(CCNS(=O)(=O)c2ccc(Cl)s2)cc1OC | -1.56% |
| O=C(NCCCN1CCOCC1)c1ccc2c(c1)N(Cc1cccc(F)c1)C(=O)c1ccccc1S2 | -77.1% (active) |
| COc1ccc(/C=C/C(=O)OCC(=O)NCc2cccs2)cc1OC | -2.94% |
| COc1ccc(NC(=O)C(=O)NCC(=O)Nc2cccc(C(F)(F)F)c2)cc1 | -44.8% (active) |
| COc1ccc(-n2nc3c(c2NC(=O)c2ccc(N4C(=O)CCC4=O)cc2)CSC3)cc1 | -0.865% |
| CN1CCN(CC#CCC2(O)c3ccccc3-c3ccccc32)CC1 | -0.316% |
| O=C(CCCCCn1c(=S)[nH]c2cc3c(cc2c1=O)OCO3)N1CCN(c2ccc(F)cc2)CC1 | -31.7% (active) |
| COc1ccc(Nc2ncnc3sc(C)cc23)cc1 | -82.2% (active) |
| CSc1nnc2c(n1)OC(c1cn(C)c3ccccc13)N(C(C)=O)c1ccccc1-2 (stereo unspecified) | -0.161% |
| CN(C(=O)CC(NC(=O)c1ccccc1)(c1ccccc1)c1ccccc1)c1ccccc1 | -1.61% |
| Nc1nc(NCC2CCCO2)nc(Nc2ccccc2F)c1[N+](=O)[O-] (stereo unspecified) | 0.16% |
| COc1cccc(CNS(=O)(=O)c2csc(C(N)=O)c2)c1 | 0.982% |
| CCOc1c2ccc(C(=O)NC3CCCc4ccccc43)cc2nn1CC (stereo unspecified) | -6.07% |
| O=C1C2C3C=CC(C3)C2C(=O)N1c1ncc([N+](=O)[O-])s1 (stereo unspecified) | -1.62% |
| Cc1ccc(C)c(N2CCN(C(=O)CCCCCn3c(=S)[nH]c4ccc(N5CCOCC5)cc4c3=O)CC2)c1 | 1.65% |
| CN(C)S(=O)(=O)c1cccc(-c2nn(-c3ccccc3)cc2/C=C2\SC(=S)N(CC(=O)O)C2=O)c1 | -61.8% (active) |
| O=C(CS(=O)(=O)c1ccccc1)Nc1ccc(S(=O)(=O)Nc2ccccn2)cc1 | 0.548% |
| Cc1occc1C(=O)Nc1cccc(S(=O)(=O)N2CCOCC2)c1 | -3.31% |
| O=C(CCN1C(=O)[C@@H]2Cc3ccccc3CN2C1=O)NCCc1ccccc1 | -0.128% |

| SMILES | activity change |
| --- | --- |
| COc1cc(C=O)ccc1Oc1nnnn1-c1ccccc1 | 0.228% |
| O=C1N[C@H](Cc2ccccc2)C(=O)N[C@H]1Cc1cn(S(=O)(=O)c2ccccc2)c2ccccc12 | -2.61% |
| OC(c1ccccc1)c1nc(-c2cnc3ccccc3c2)cs1 (stereo unspecified) | -40.1% (active) |
| CC(C)c1cccc(-c2csc(C(O)c3ccccc3)n2)c1 (stereo unspecified) | -0.363% |
| O=C(CCN1C(=O)[C@@H]2Cc3ccccc3CN2C1=O)NCc1ccccc1 | -37.1% (active) |
| Nc1nc(Nc2ccccc2F)nc(NC2CCCCC2)c1[N+](=O)[O-] | -0.808% |
| Cc1ccc(CN2CC(C(=O)NNC(=O)Cn3ccc(C(F)(F)F)n3)CC2=O)cc1 (stereo unspecified) | -2.29% |
| C=CCN(N=Nc1cccc([N+](=O)[O-])c1)c1cccc([N+](=O)[O-])c1 | -0.537% |
| O=S1(=O)CC(N2CCN(c3ccccn3)CC2)CN1Cc1ccc(F)cc1 (stereo unspecified) | -0.743% |
| CC1=C(C(=O)OC(C)(C)C)C(c2ccc(Br)cc2)NC(=O)N1CCCC(=O)O (stereo unspecified) | -0.201% |
| Cc1ccc2nc(-c3ccncc3)cc(C(=O)Nc3ccc(OC(F)F)cc3)c2c1 | -2.42% |
| Cc1nc2nc3c(cn2n1)C(=O)CC(c1ccccc1)C3 (stereo unspecified) | -0.882% |
| Cc1ccc(-c2c(C)n([O-])c3c([n+]2=O)CCC3)cc1 | -0.716% |
| CC(NS(=O)(=O)c1ccc(Cl)cc1)C(=O)Nc1ccc2c(c1)OCCO2 (stereo unspecified) | -38.5% (active) |
| COc1cccc(-c2nn(-c3ccccc3)cc2/C=C(\C#N)C(=O)NCCCn2ccnc2)c1 | -0.966% |
| OCC1(CCc2ccccc2)CCN(Cc2ccc3nsnc3c2)CC1 | -4.83% |
| O=C(NCCCN1CCCCC1)c1ccc2c(c1)NC(=O)C(N1CCOCC1)S2 (stereo unspecified) | -0.706% |
| Cc1ccc(-c2nn(-c3ccccc3)cc2/C=C/C(=O)Nc2cccc(S(N)(=O)=O)c2)cc1 | 0.245% |
| COc1ccc(-c2csc(NC(=O)c3ccc(N4C(=O)CCC4=O)cc3)n2)cc1OC | -39.6% (active) |
| O=C(NCCCN1CCCCC1)C1CC(=O)N(CCc2ccccc2)C1 (stereo unspecified) | 0.88% |
| COCc1ccc(C(=O)NC2CC(C)(C)Cc3c2cnn3-c2ccc(C)cc2)o1 (stereo unspecified) | -1.13% |
| CC(=O)Nc1ccc(S(=O)(=O)NCC2CCC(C(=O)NCCc3ccccc3)CC2)cc1 (stereo unspecified) | -1.57% |
